In PubChem BioAssay AID977606 (Broad Institute, 2014):
Hit rate of the full screen: of about 1,500 compounds, about 430 (29%) were called active. No rule for the calls is given here. Only a sample is shown. Entries with a potency or affinity are not part of this list.

Assay: insulin secretion activators without glucose, dose response, counter-screen for glucose-dependent insulin secretion activators, cell-based, INS-1E, Gaussia luciferase, luminescence, cherry-pick (AID 977606);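 also: 0% = median of neutral control wells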
Conditions: INS-1E Gaussia luciferase insulin secretion, no glucose, 100% = twice neutral-control luminescence; series mostly up to 35 µM; activation: at the top concentration

SMILES | activation
O=C(O)c1ccc(-n2nnnc2SCc2cccc(Br)c2)cc1 | -19% (inactive)
CCCCNc1cc(Cl)nc(N)n1 | -9.67% (inactive)
O=C(N/N=C/c1ccncc1)c1cc(-c2ccc(Br)s2)[nH]n1 | 15.7% (inactive)
CC1=CC(c2ccccc2)n2nc(NC(=O)CCC(=O)O)nc2N1 (stereo not given) | 23.7% (inactive)
CC(=O)NCCNC(=O)CNC(=O)c1ccc(Cl)cc1 | -4.51% (inactive)
C=CCn1cnc2scc(-c3ccc(OC)cc3)c2c1=O | -6.85% (inactive)
COc1cc2c(cc1OC)/C(=C/C(=O)c1ccc(NC(C)=O)cc1)NCC2 | -1.92% (inactive)
COC(=O)c1sc2ccccc2c1NC(=O)c1cccs1 | 5.35% (inactive)
O=C(Nc1nonc1NC(=O)c1cccs1)c1cccs1 | 2.51% (inactive)
CCOc1ncccc1C(=O)Nc1ccc(S(=O)(=O)Nc2nccs2)cc1 | 10.1% (inactive)
O=C(O)c1cccc(N/N=C/c2sc(N3CCOCC3)nc2-c2ccccc2)c1 | 5.36% (inactive)
Cc1ccc(NC(=O)CC2S/C(=N/N=C/c3c[nH]c4ccccc34)NC2=O)cc1 (stereo not given) | -5.04% (inactive)
Cc1ccc(CC2S/C(=N/c3ccccn3)NC2=O)cc1 (stereo not given) | 2.79% (inactive)
CCc1ccc2c(c1)cc(CN(Cc1ccco1)C(C)=O)c1nnnn12 | -15.1% (inactive)
N#CCc1nn2c(-c3ccccc3)ccnc2c1C#N | -3.25% (inactive)
O=C(OCc1c(-c2ccccc2)ncc2ccccc12)c1cccs1 | 21.3% (inactive)
O=C(NCc1ccco1)c1ccc2c(=O)n(CCC3=CCCCC3)c(=O)[nH]c2c1 | -26.6% (inactive)
Cc1c(CC(=O)O)c(=O)oc2c(C)c(OCc3ccccc3Br)ccc12 | -2.31% (inactive)
N#Cc1c(N)n(C2CCCCC2)c2nc3ccccc3nc12 | 57.7% (inactive)
COc1ccc(-n2c(O)cnc2Nc2nc(C)cc(C)n2)cc1OC | -3.92% (inactive)
CCn1ccc(C(=O)Nc2ccccc2SC)n1 | 1.42% (inactive)
CCOC(=O)Cn1c(=O)n(Cc2ccc(OC)cc2)c(=O)c2cccnc21 | -7.55% (inactive)
COc1ccc(CNC(=O)COC(=O)c2cc(C)nc3ccccc23)cc1 | -10.3% (inactive)
Cc1ccc(NC(=O)[C@@H](Cc2ccccc2)NC(=O)[C@H]2O[C@@H](n3ccc(=O)[nH]c3=O)[C@H](O)[C@@H]2O)cc1C | 23.2% (inactive)

SMILES | activation
CNc1nc(N)c(C(=O)C(C)(C)C)s1 | -4.21% (inactive)
COCCn1c(=S)[nH]c2sc3c(c2c1=O)CCCC3 | -6.53% [at 11 µM] (inactive)
COc1ccc(OC)c(C2=Nn3c(nnc3-c3ccncc3)SC2)c1 | -10.9% (inactive)
CC(C)Cn1c(=O)n(C)c(=O)c2[nH]cnc21 | -2.64% (inactive)
O=C(NCC1CCCO1)C1CCC(N2C(=O)c3ccccc3C2=O)CC1 (stereo not given) | -8.16% (inactive)
CC(C)NC(=O)C1(C)CN(S(C)(=O)=O)CC(=O)N1CCCN1CCOCC1 (stereo not given) | 2.72% (inactive)
O=C(CC1SC2=NCCN2C1=O)Nc1ccc(Br)cc1 (stereo not given) | -8.59% (inactive)
O=C(NC1CCCC1)C(C1CC1)n1c(-c2ccccn2)nc2ccccc21 (stereo not given) | -18.3% (inactive)
COc1ccc(C(O)c2nccc3cc(OC)c(OC)cc23)cc1OC (stereo not given) | -5.12% (inactive)
O=C(NN=C1CCCC1)c1cc(-c2ccccc2)n[nH]1 | -20% (inactive)
COc1ccc(/C=N/NC(=O)c2cc(-c3ccc4c(c3)OCO4)n[nH]2)cc1OC | -16.1% (inactive)
Cc1cccc(CN2C(=O)CSc3ccc(C(=O)NC4CC4)cc32)c1 | 0.275% (inactive)
CNc1nc(Sc2ccccc2)cc(C(F)(F)F)n1 | 129% (inactive)
CCOC(=O)c1cnc2ccc(Cl)cc2c1Nc1ccc(S(=O)(=O)Nc2ncccn2)cc1 | -1.89% (inactive)
CC(=O)c1cccc(Nc2ncnc3ccc(Br)cc23)c1 | -12.3% (inactive)
COc1ccc(/C(C)=N/Nc2ccc(C(=O)O)cc2)cc1OC | 13.4% (inactive)
Cc1ccnc(NC(=O)Nc2ccc(Br)cc2Cl)c1 | 4.76% (inactive)
Cc1cc(C(=O)Nc2cccc(O)c2)c(C)o1 | -9.65% (inactive)
COc1ccc(Cl)cc1C(=O)Nc1cccc(-c2ccc3nncn3n2)c1 | -8.31% (inactive)
COc1ccc(CCN(C)C(=O)CCNS(=O)(=O)c2ccccc2C(F)(F)F)cc1OC | 0.4% (inactive)
NNc1nc(-c2ccccc2)c2ccccc2n1 | -5.34% (inactive)
COc1nc(-c2ccccc2)c2cc(C)ccc2n1 | 2.68% (inactive)
NC(=O)c1cc2cc(Cl)ccc2o/c1=N/NC(=O)c1cccs1 | -11.5% (inactive)
COc1ccc(/C=C2/SC(=O)N(NS(=O)(=O)c3ccccc3)C2=S)cc1OC | 8.84% (inactive)

SMILES | activation
CCc1nc2ccc(C(=O)N(C)CCCN(C)C)cn2c1N(C=O)CCC(C)C | 12.7% (inactive)
CCCc1cc2c(OC)ccc(O)c2c(=O)n1C | 17.8% (inactive)
CCn1nc(C(=O)Nc2ccc3nc(C)sc3c2)c2ccccc2c1=O | 4.93% (inactive)
CC(=O)Nc1ccc(Cl)c(-c2nc3ncccc3o2)c1 | -0.068% (inactive)
CNc1cc(-c2ccc(OC)c(OC)c2)ncn1 | 0.426% (inactive)
CC(C)c1c(C(=O)N/N=C/c2cccc3ccccc23)nnn1-c1nonc1N | -18.9% (inactive)
CC(C)Nc1nc(NC(C)(C)C)nc(Oc2ccc(=O)n(C)n2)n1 | -1.51% (inactive)
COc1cc2c(cc1OC)-c1cc(Nc3ccc(C)cc3)nc(=O)n1CC2 | -11.2% (inactive)
COc1ccc(OC)c(N(CC(=O)NN=C2CCN(C)CC2)S(=O)(=O)c2ccccc2)c1 | 2.12% (inactive)
CCCCC(=O)Nc1ccc(C(=O)NNC(=O)c2ccc(C)c(Br)c2)cc1 | -4.37% (inactive)
COc1ccc(/C=N/n2c(-c3n[nH]c4c3CCC4)n[nH]c2=S)cc1OC | -11.4% (inactive)
NC(=O)c1ccsc1NC(=O)COC(=O)CNC(=O)c1ccc(Cl)cc1 | -1.84% (inactive)
COc1ccc(C(=O)NCC(=O)OCC(=O)Nc2sccc2C#N)cc1OC | -1.08% (inactive)
Cc1cc2oc(=O)cc(CN3CCOCC3)c2c(C)c1Cl | -14.3% (inactive)
c1ccc2c(NCC3CCCO3)nc(N3CCCCC3)nc2c1 (stereo not given) | -9.01% (inactive)
COc1cc(C2N(C)CCC3(OCCO3)C2(C)C)cc(OC)c1OC (stereo not given) | -3.95% (inactive)
CCOc1ccc2oc(C(=O)N(C)CCc3ccc(OC)c(OC)c3)c(C)c2c1 | 11% (inactive)
COc1ccc(-c2cc3nc4ccccc4n3c(N)c2C#N)cc1 | 0.43% (inactive)
O=C(NCCCNc1ccnc2cc(Cl)ccc12)c1ccccc1F | 15.9% (inactive)
COc1cccc(NC(=O)CN(C)C(=O)Cn2[nH]c(=O)c3ccccc3c2=O)c1 | 7.36% (inactive)
COc1ccc(C(=O)Cc2cc3cccc(OC)c3oc2=O)cc1 | -13.9% (inactive)
CCn1c(=O)[nH]c(=O)c2c(N)c(C(=O)c3cc(F)ccc3F)sc21 | -0.669% (inactive)
